Rows were chosen to be rich in hits. Some 6.9% of all compounds tested hit in one or more screens of this group.
Mdm2 MdmX PPI – disrupts the human Mdm2-MdmX interaction; O15151+Q00987; SaOS-2 split-luciferase Mdm2/MdmX complementation, luminescence; inhibition, % at 8 µM; actives 3% (n = 330,000);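 active = inhibition of at least 50% at 8 µM in the primary screen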
Target sequence (O15151 whole entry, looked up): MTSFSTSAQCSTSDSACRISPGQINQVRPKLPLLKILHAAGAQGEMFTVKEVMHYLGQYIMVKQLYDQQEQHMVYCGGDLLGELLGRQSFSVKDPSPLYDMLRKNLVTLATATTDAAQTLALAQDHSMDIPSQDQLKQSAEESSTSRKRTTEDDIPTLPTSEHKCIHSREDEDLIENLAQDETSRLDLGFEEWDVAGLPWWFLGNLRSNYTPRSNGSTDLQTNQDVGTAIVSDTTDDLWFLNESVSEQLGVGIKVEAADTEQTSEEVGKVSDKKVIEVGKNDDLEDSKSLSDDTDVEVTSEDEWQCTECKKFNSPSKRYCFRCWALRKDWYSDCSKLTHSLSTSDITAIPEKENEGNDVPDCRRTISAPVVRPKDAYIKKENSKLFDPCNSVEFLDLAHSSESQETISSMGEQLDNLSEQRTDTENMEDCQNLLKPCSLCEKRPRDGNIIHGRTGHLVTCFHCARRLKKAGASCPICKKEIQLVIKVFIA
Target sequence (Q00987 whole entry, looked up): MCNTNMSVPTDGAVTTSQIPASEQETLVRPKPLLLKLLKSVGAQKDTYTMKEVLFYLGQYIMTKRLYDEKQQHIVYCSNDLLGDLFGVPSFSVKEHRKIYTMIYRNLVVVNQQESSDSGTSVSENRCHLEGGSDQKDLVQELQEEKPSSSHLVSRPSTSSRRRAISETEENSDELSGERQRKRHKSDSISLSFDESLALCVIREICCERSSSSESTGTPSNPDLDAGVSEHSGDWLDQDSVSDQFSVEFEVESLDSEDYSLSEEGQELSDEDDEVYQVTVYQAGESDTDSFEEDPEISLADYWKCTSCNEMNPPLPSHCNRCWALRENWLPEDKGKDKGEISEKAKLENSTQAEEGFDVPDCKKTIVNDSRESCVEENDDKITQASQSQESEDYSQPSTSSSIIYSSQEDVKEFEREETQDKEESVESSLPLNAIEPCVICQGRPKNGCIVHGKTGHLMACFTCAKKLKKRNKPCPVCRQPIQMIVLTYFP
CSC inhib – blocks cancer stem cells. cancer stem cell-like cells viability, luminescence. inhibition, % at 7.5 µM. actives 1.1% (n = 300,000). AID 2717; in the data active = inhibition above about 75%; inconclusive = no clear call, values can overlap the other calls; tested in HMLE shEcad cells
Beta apoptosis – blocks beta cell apoptosis. INS-1E cytokine-induced death, ATP luminescence, 48 h; percent of positive-control rescue, neutral wells zero. protection from apoptosis, % (test concentration not listed). actives 0.8% (n = 300,000). AID 435005;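 active = Every replicate reaches about 75%, or at least half do and their mean reaches it too, limit read from the data; inconclusive = At least half of replicates reach the limit but their mean does not; inactive = Under half of replicates reach the limit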;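 also: 0% = cytokine-treated negative control wells and 100% = positive control rescue; higher means more ATP so stronger rescue from cytokine killing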
SKKanGAS inh – SKKanGAS growth inhibition; S. pyogenes SKKanGAS, kanamycin growth, BacTiter-Glo, 6 h; inhibition, % at 7.5 µM; actives 1.3% (n = 300,000); AID 1662;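 active = mean replicate score, as percent of positive control median, at least 50; inconclusive = mean below 50 but one replicate at or above 50; inactive = mean and every replicate below 50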;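 also: strain carries kanamycin resistance gene driven by streptokinase promoter and grows in 40 µg/ml kanamycin; loss of luminescence reflects streptokinase promoter inhibition or plain growth inhibition; 0% = median of DMSO wells and 100% = positive control at its reference dose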
MPTP block – inhibitors of mitochondrial permeability transition pore | isolated mouse mitochondria, Ca2+ swelling absorbance, 30 min | actives 1.4% (n = 360,000) | inhibition, % at 10 µM;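 active = inhibition of 50% or more, scaled per plate between neutral and stimulator controls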;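 also: 0% = DMSO wells given calcium and 100% = 1 mM EGTA wells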
GRIN3A LBD mod – modulates the human NR3A ligand-binding domain | NR3A LBD differential scanning fluorimetry, Tm shift; 0% = protein alone, 100% = glycine-bound protein | Tm shift relative to glycine control, % at 25 µM | actives 2.5% (n = 340,000) | AID 1259313;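 active = melting temperature shift of at least 10% of the positive control shift, at one fixed dose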
Mdm2-MdmX conf – confirmation of human Mdm2/MdmX interaction inhibitors; shares compounds with Mdm2 MdmX PPI; Mdm2-MdmX binding, luminescent assay; inhibition, % at 8 µM; actives 55% (n = 10,000); AID 489028; in the data active = inhibition above about 40%
FLuc counter – full-length luciferase inhibition in Mdm2/MdmX counter-screen; actives 77% (n = 6,200); inhibition, % at 8 µM; SaOS-2 full-length luciferase counterscreen, luminescence; AID 504607; shares compounds with Mdm2 MdmX PPI;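 active = mean inhibition at 8 µM reaching about 37%, which flags the compound as non-specific, limit read from the data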;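 also: p53-null SaOS-2 cells with luciferase driven by a doxycycline-inducible promoter; compound on cells about two nights before reading with doxycycline added after day one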
Starred values were filed as active, the others as inactive; ? = inconclusive; · = no result shown.

SMILES	Mdm2 MdmX PPI	CSC inhib	Beta apoptosis	SKKanGAS inh	MPTP block	GRIN3A LBD mod	Mdm2-MdmX conf	others
CCc1cccc2c1Sc1ccccc1CC2N1CCNCC1 (stereo not given)	71*	79*	·	8	-1	-3	24
COc1cc(-c2noc(C)c2C(=O)NCCc2c[nH]c3ccccc23)cc(OC)c1OC	-1	27	4	3	1	-4	·
CCc1ccc2c(c1)C(c1ccc([N+](=O)[O-])cc1)=NNC(c1ccc(Br)cc1)=N2	18	15	6	32	7	-1	·
Cc1ccc(NC(=O)c2cccc(NC(=O)CC3SC(N4CCCCC4)=NC3=O)c2)nc1 (stereo not given)	-22	0	4	-1	-1	1	·
CCOC(=O)Nc1nc2ccccc2s1	-146	1	-14	1	-1	-2	·
CC1CCN(c2ccc3c(c2)S(=O)(=O)c2ccccc2C3=O)CC1	-132	34	3	1	6	-5	·
CC1=NN(c2ccccc2)C(=O)/C1=C\C=C\c1ccccc1	66*	102*	39	3	0	1	45*	FLuc counter=29
COc1ccc(/C=N/Nc2nnc(-c3ncc[nH]3)c3ccccc23)cc1	52*	18	5	9	4	2	-4
O=C(Cc1ccccc1)N/N=C/C=C/c1cccc([N+](=O)[O-])c1	15	-3	2	-4	-1	2	·
CC(=O)C12CCCCC1CC1[C@@H]3CC(C)C4=CC(=O)CC[C@]4(C)C3CC[C@@]12C (stereo not given in full)	56*	·	·	5	0	22*	6
CC1CCCN(c2ccc([N+](=O)[O-])cc2C(=O)c2ccccc2)C1 (stereo not given)	65*	57	45	-8	4	3	55*	FLuc counter=99*
COc1ccccc1N1CCN(C(=O)c2oc3ccc(Br)cc3c2C)CC1	57*	57	3	18	-1	4	58*	FLuc counter=54*
CCOC(=O)c1c(NC(=S)NCCc2ccccc2)sc2c1CC(C(C)C)OC2 (stereo not given)	51*	46	·	101*	37	10	3
O=C(CCS(=O)(=O)c1ccccc1)Nc1nc(-c2ccccn2)cs1	70*	47	10	-8	-3	-4	35	FLuc counter=48*
CC(C)c1nnc(NC(=O)CC(=O)Nc2ccccc2C(=O)O)s1	67*	-7	0	5	-2	-1	47*	FLuc counter=74*
COc1cccc(/C=C/C(=O)Nc2ccc(C(=O)Nc3cccc(S(N)(=O)=O)c3)cc2)c1OC	71*	5	13	13	1	39*	19
Cc1ccc(C(=O)Nc2ccc(NC(=O)c3cccs3)cc2)cc1[N+](=O)[O-]	87*	-15	5	-2	3	29*	24	FLuc counter=107*
COc1ccc(N/N=C(\C=N\O)C(=O)c2ccc(OC)cc2)cc1	56*	-5	19	2	0	-3	56*	FLuc counter=60*
O=C(Cc1ccc(Cl)cc1)OCc1nnc(-c2ccccc2)o1	-9	·	1	-13	-2	3	·
Cc1ccc(NC(=O)C(NC2CCCC2)c2ccccc2)cc1Cl (stereo not given)	38	11	4	-15	2	-4	·
O=C1C=C(c2ccc(Cl)nc2)C[C@@H](c2ccc3c(c2)OCO3)C1	-18	49	1	·	-2	-2	·
CSc1cccc(NS(=O)(=O)c2ccc(F)cc2)c1	14	-2	·	-1	4	-3	·
CCCCCn1c(=NC(=O)c2cccnc2)c(C#N)cc2c(=O)n3cccc(C)c3nc21	73*	44	14	11	11	1	51*	FLuc counter=42*
CC(C)COc1ccc(C(=O)Nc2sc3c(c2C(=O)O)CC(C)(C)OC3)cc1	51*	·	-6	34	0	-6	47*	FLuc counter=82*
OCCCn1c(C2CCCN2c2nc(-c3ccc(Cl)cc3)cs2)nc2cc(Cl)c(N3CCCCC3)cc21 (stereo not given)	73*	13	-13	11	1	-3	19
SMILES	Mdm2 MdmX PPI	CSC inhib	Beta apoptosis	SKKanGAS inh	MPTP block	GRIN3A LBD mod	Mdm2-MdmX conf	others
CC(C)(CNC(=O)Cc1ccc(Br)cc1)N1CCOCC1	19	-14	-6	1	0	0	·
COc1cc2c(cc1NC(=O)c1ccc(C(C)(C)C)cc1)CCCC2	69*	58	3	-4	5	1	74*	FLuc counter=62*
COc1ccc(-c2c(C#N)c(N)nc(Sc3ccc(Cl)cc3)c2C#N)cc1	33	17	36	0	14	1	·
COc1ccc(-c2oc(=O)c3cc(OC)c(OC)cc3c2C#C[C@]2(O)CC[C@H]3[C@@H]4CCc5cc(OC)ccc5[C@H]4CC[C@@]32C)cc1	70*	0	-2	·	-1	-11	10
O=C(Nc1ccc(Cl)c([N+](=O)[O-])c1)c1ccc(NCCCN2CCOCC2)c([N+](=O)[O-])c1	97*	·	12	11	0	-1	24
Cc1ccccc1NC(=O)COC(=O)c1cc(S(=O)(=O)N2CCOCC2)ccc1C	36	·	0	·	2	-1	·
CCN(CC(=O)Nc1c(F)cccc1F)C(=O)Cc1ccc2c(c1)CCC2	5	-12	0	-1	-1	1	·
COc1cc2oc(=O)cc(-c3cccc(-c4cccc(C)c4)c3)c2c(OC)c1OC	62*	·	·	·	0	5	18
S=C(NCCCN1CCOCC1)Nc1ccc(Cl)cc1Cl	-29	1	-2	6	0	0	·
CCC(=O)OCCNc1cc(SCCC(=O)OC)c2nonc2c1[N+](=O)[O-]	17	-9	6	-2	0	2	·
CC(C)(C)c1ccc(S(=O)(=O)NCC(=O)Nc2ccc(-c3nc4ccccc4s3)cc2)cc1	-9	13	-1	6	6	7	·
CC(C)n1c(/C=C/[C@@H](O)C[C@@H](O)CC(=O)O)c(-c2ccc(F)cc2)c2ccccc21	59*	16	8	3	0	1	50*	FLuc counter=108*
CSc1ccccc1NC(=O)CN(C)C(C)C(=O)NCc1ccc2c(c1)OCO2 (stereo not given)	-5	-11	0	·	-1	3	·
CCCCn1c(N)c(N(CCOC)C(=O)c2c(C)noc2C)c(=O)[nH]c1=O	13	9	0	-4	1	-2	·
Cc1cc2cc3c(=O)[nH]c(=O)[nH]c3nc2cc1C	53*	12	2	-1	·	·	17
COc1c(OC(C)=O)ccc(/C=C/c2ccc3cccc(OC)c3n2)c1[N+](=O)[O-]	-7	·	·	6	2	-7	·
N#Cc1c(N)nc2c(c1-c1ccccc1)CCCC2	17	-18	-2	-6	2	-3	·

Screening results: PubChem, several laboratories
